{"source": "PubChem BioAssay AID1852", "about": "(Sanford-Burnham Center for Chemical Genomics, 2009)", "note": "Screen size: about 2,500 compounds; about 1,100 (44%) were called active.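 The calls were made as follows: active = inhibition above 50% at 4 µM in the single-point screen; inactive = inhibition of 50% or less.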 So high a share suggests a set chosen from earlier hits. Some of the results follow.", "data": [{"assay": "TNF-a-driven NF-kB reporter inhibitors, primary screen, selectivity assay for NOD1/NOD2 signaling inhibitor project, cell-based, HEK293T NF-kB-Luc, luminescence (AID 1852)", "details": "TNF-a induced, 14 h, at 4 µM, hits give high values", "values": [{"smiles": "C[C@@H]1O[C@@H](O[C@H]2C[C@@H](O)[C@]3(CO)[C@H]4[C@H](O)C[C@]5(C)[C@@H](C6=CC(=O)OC6)CC[C@]5(O)[C@@H]4CC[C@]3(O)C2)[C@H](O)[C@H](O)[C@H]1O", "inhibition": "106% (active)"}, {"smiles": "C=C1C(=O)O[C@H]2C[C@@H](C)[C@@H]3C=CC(=O)[C@@]3(C)C[C@H]12", "inhibition": "108% (active)"}, {"smiles": "C=CCN1C(=O)NC(=O)/C(=C/C=C/c2ccccc2)C1=O", "inhibition": "49.4% (inactive)"}, {"smiles": "O=C1NC(=O)N(Cc2ccccc2)C(=O)/C1=C/C=C/c1ccco1", "inhibition": "36.6% (inactive)"}, {"smiles": "CN1C(=O)/C(=C/c2cccn2-c2ccc3ccccc3c2)C(=O)NC1=S", "inhibition": "5.6% (inactive)"}, {"smiles": "NC(=O)c1cn(C2OC(CO)C(O)C2O)c2ncnc(N)c12", "note": "(stereo not drawn)", "inhibition": "99.9% (active)"}, {"smiles": "O=c1c2ccccc2nc(/C=C/c2ccc3c(c2)OCO3)n1-c1ccccc1", "inhibition": "-34.6% (inactive)"}, {"smiles": "Cc1cccc(-n2c(/C=C/c3ccc([N+](=O)[O-])o3)nc3ccccc3c2=O)c1", "inhibition": "91.9% (active)"}, {"smiles": "CN1C(=O)NC(=O)/C(=C\\C=C\\c2ccccc2[N+](=O)[O-])C1=O", "inhibition": "72.4% (active)"}, {"smiles": "COc1ccc(-n2c(/C=C/c3ccc(O)cc3)nc3ccccc3c2=O)cc1", "inhibition": "3.4% (inactive)"}, {"smiles": "Cc1nc2c(=O)n(C)c(=O)nc-2n(C)n1", "inhibition": "99.4% (active)"}, {"smiles": "COC1CC(OC2CCC3(C)C(CCC4C3CCC3(C)C(C5=CC(=O)OC5)C(OC(C)=O)CC43O)C2)OC(C)C1OC1OC(COC2OC(CO)C(O)C(O)C2O)C(O)C(O)C1O", "note": "(stereo not drawn)", "inhibition": "94.7% (active)"}, {"smiles": "C[C@H]1CCC[C@@H](O)CCC/C=C/c2cc(O)cc(O)c2C(=O)O1", "inhibition": "73.6% (active)"}, {"smiles": "O=Cc1cn(Cc2cccc([N+](=O)[O-])c2)c2ccccc12", "inhibition": "86.7% (active)"}, {"smiles": "CCN1/C(=C\\C=C\\C2=[N+](CC)c3ccccc3C2(C)C)C(C)(C)c2ccccc21", "inhibition": "101% (active)"}, {"smiles": "O=C1NC(=O)N(Cc2ccco2)C(=O)/C1=C/C=C/c1ccco1", "inhibition": "-10.1% (inactive)"}, {"smiles": "O=c1c2ccccc2nc(/C=C/c2ccccc2O)n1-c1ccccc1O", "inhibition": "64.8% (active)"}, {"smiles": "C=C1C(=O)O[C@@H]2C[C@@H](C)[C@@H]3C4OC4C(=O)[C@@]3(C)[C@@H](O)[C@H]12", "note": "(stereo partly drawn)", "inhibition": "96.7% (active)"}, {"smiles": "COC(=O)[C@]12OC[C@]34C([C@@H](O)[C@@H]1O)[C@]1(C)CC(=O)C(O)=C(C)[C@@H]1C[C@H]3OC(=O)[C@H](O)[C@@H]24", "note": "(stereo partly drawn)", "inhibition": "76.8% (active)"}, {"smiles": "O=c1c2ccccc2nc(/C=C/c2ccc([N+](=O)[O-])o2)n1-c1ccc(O)cc1", "inhibition": "89.7% (active)"}, {"smiles": "C=CCn1c(O)c(C(C)=NCc2cc(OC)cc(OC)c2)c(=O)[nH]c1=O", "inhibition": "16% (inactive)"}, {"smiles": "CCn1ccnc1CN1CCCC(C(=O)c2cc(Cl)ccc2OC)C1", "note": "(stereo not drawn)", "inhibition": "0.8% (inactive)"}, {"smiles": "CC(=O)c1c(C)n(C2CCCCC2)c2ccc(O)cc12", "inhibition": "90% (active)"}, {"smiles": "Cc1ccc(/C=C2\\C(=O)NC(=S)N(c3ccccc3F)C2=O)s1", "inhibition": "106% (active)"}, {"smiles": "Cc1ccc(Sc2ccc(C=C3C(=O)N(C)C(=O)N(C)C3=O)o2)cc1", "inhibition": "-5.5% (inactive)"}, {"smiles": "CC(C)N1C(=O)/C(=C/C=C/c2ccco2)C(=O)N(Cc2ccco2)C1=O", "inhibition": "22.9% (inactive)"}, {"smiles": "CCCCCn1c(=O)c(C(=O)Nc2cnccn2)c(O)c2ccccc21", "inhibition": "53.4% (active)"}, {"smiles": "CC1=CC(=Cc2sc3ccccc3[n+]2C)C=C(C)O1", "inhibition": "43.4% (inactive)"}, {"smiles": "CN1CCN(c2ncnc3ccc(Br)cc23)CC1", "inhibition": "33% (inactive)"}, {"smiles": "Cc1ccc(N2C(=O)NC(=O)/C(=C\\C=C\\c3ccco3)C2=O)cc1", "inhibition": "9.7% (inactive)"}, {"smiles": "Nc1nonc1C(=O)N/N=C/c1ccc([N+](=O)[O-])o1", "inhibition": "31.1% (inactive)"}, {"smiles": "CCn1nc(-c2ccccc2)nc2c(=O)n(C)c(=O)nc1-2", "inhibition": "99.1% (active)"}, {"smiles": "C=C1C(=O)O[C@@H]2C[C@@H](C)[C@@H]3C=CC(=O)[C@@]3(C)[C@@H](OC(=O)CC(=O)O[C@H]3[C@@H]4C(=C)C(=O)O[C@@H]4C[C@@H](C)[C@@H]4C=CC(=O)[C@]43C)[C@H]12", "inhibition": "103% (active)"}, {"smiles": "Cc1ccccc1-n1c(O)c(/C=C2/C(c3ccccc3)=Nc3ccccc32)c(=O)[nH]c1=O", "inhibition": "16.1% (inactive)"}, {"smiles": "CCCCCCCn1c(=O)c(C(=O)Nc2cnccn2)c(O)c2ccccc21", "inhibition": "34.9% (inactive)"}, {"smiles": "O=C(c1ccc(Cl)cc1)C1CCCN(Cc2ccc3ncccc3c2)C1", "note": "(stereo not drawn)", "inhibition": "29.7% (inactive)"}, {"smiles": "CC(C)CC(NC(=O)CCCNC(=O)CCC(=O)OC1O[C@H]2OC3(C)CC[C@H]4[C@H](C)CCC(C1C)C24OO3)C(=O)O", "note": "(stereo partly drawn)", "inhibition": "55.3% (active)"}, {"smiles": "CC(=O)c1cn(Cc2ccccc2F)c2ccccc12", "inhibition": "31.5% (inactive)"}, {"smiles": "O=C(c1ccc(Cl)cc1)C1CCCN(Cc2cccc3ncccc23)C1", "note": "(stereo not drawn)", "inhibition": "29.9% (inactive)"}, {"smiles": "O=C1NC(=O)N(c2ccccc2)C(=O)/C1=C\\C=C\\c1ccccc1", "inhibition": "45.9% (inactive)"}, {"smiles": "O=C1NC(=O)N(Cc2ccc(F)cc2)C(=O)/C1=C\\C=C\\c1ccco1", "inhibition": "89.3% (active)"}, {"smiles": "COc1ccc(-c2cc(-c3ccccc3)[n+](C)c(-c3ccccc3)c2)cc1", "inhibition": "46.4% (inactive)"}, {"smiles": "Cc1cccc(OCCn2cccc2/C=C2/C(=O)NC(=O)N(Cc3ccco3)C2=O)c1", "inhibition": "9.6% (inactive)"}, {"smiles": "C=C1C(=O)O[C@@H]2C[C@@H](C)[C@@H]3C=CC(=O)[C@@]3(C)[C@@H](O)[C@H]12", "inhibition": "104% (active)"}, {"smiles": "Cc1cc(C)cc(N2C(=O)NC(=O)/C(=C/c3cccn3-c3ccc(Cl)cc3)C2=O)c1", "inhibition": "-24% (inactive)"}, {"smiles": "CCCCCn1c(=O)c(C(=O)Nc2ccccc2S(N)(=O)=O)c(O)c2ccccc21", "inhibition": "-7% (inactive)"}, {"smiles": "CCCCCCn1c(=O)c(C(=O)Nc2cnccn2)c(O)c2ccccc21", "inhibition": "52.2% (active)"}, {"smiles": "O=C1C(=O)c2ccccc2-c2ccccc21", "inhibition": "104% (active)"}, {"smiles": "CN1C2CCC1/C(=C/c1ccccn1)C(=O)/C2=C\\c1ccccn1", "inhibition": "102% (active)"}, {"smiles": "C[C@]12CCC3C(CCC4=CC(O)CC[C@@]43/C=N/O)C1(O)CCC2C1=CC(=O)OC1", "note": "(stereo partly drawn)", "inhibition": "97.3% (active)"}, {"smiles": "CCCCn1c(=O)c(C(=O)Nc2cnccn2)c(O)c2ccccc21", "inhibition": "3.4% (inactive)"}, {"smiles": "CCC(C)NC(=O)CCC(=O)OC1O[C@H]2OC3(C)CC[C@H]4[C@H](C)CCC(C1C)C24OO3", "note": "(stereo partly drawn)", "inhibition": "52.3% (active)"}, {"smiles": "O=C1NC(=S)N(c2ccccc2F)C(=O)/C1=C\\c1cccs1", "inhibition": "-11.1% (inactive)"}, {"smiles": "C=C(C=O)CC1CC(O)[C@]2(C)OC3CC4OC5C[C@]6(C)O[C@]7(C)CCC8OC9C[C@]%10(C)OC%11C(C)=CC(=O)OC%11CC%10OC9C[C@@H](C)C8OC7CC6O[C@]5(C)CC5OC5C4OC3CC2O1", "note": "(stereo partly drawn)", "inhibition": "80.4% (active)"}, {"smiles": "CC(C)(C)c1ccc(CSc2cnn(C(C)(C)C)c(=O)c2Cl)cc1", "inhibition": "48.3% (inactive)"}, {"smiles": "CC(=O)OC[C@]12CCC(C)=C[C@H]1O[C@@H]1[C@H](O)[C@@H](OC(C)=O)[C@@]2(C)[C@]12CO2", "inhibition": "102% (active)"}, {"smiles": "CCOc1ccc(-c2c(C)n(-c3ccc(OCC)cc3)c3[n+]2CCCCC3)cc1", "inhibition": "87% (active)"}, {"smiles": "O=c1nc(/C=C/c2ccc(Cl)cc2Cl)cc(C(F)(F)F)[nH]1", "inhibition": "-105% (inactive)"}, {"smiles": "O=C(c1ccc(C(F)(F)F)cc1)C1CCCN(Cc2ccncc2)C1", "note": "(stereo not drawn)", "inhibition": "30.7% (inactive)"}, {"smiles": "Cc1cccc(-n2c(O)c(/C=C3/C(c4ccccc4)=Nc4ccccc43)c(=O)[nH]c2=O)c1", "inhibition": "32.8% (inactive)"}, {"smiles": "COc1cccc(N2C(=O)/C(=C/c3ccc(C)o3)C(=O)NC2=S)c1", "inhibition": "40.9% (inactive)"}, {"smiles": "CCn1nc(/C=C/c2ccccc2)nc2c(=O)n(C)c(=O)nc1-2", "inhibition": "104% (active)"}, {"smiles": "COc1ccc(-n2c(O)c(/C=C3\\C=Nc4ccc(Br)cc43)c(=O)[nH]c2=O)cc1", "inhibition": "23.8% (inactive)"}, {"smiles": "CC[C@@]1(O)C(=O)OCc2c1cc1n(c2=O)Cc2cc3ccccc3nc2-1", "inhibition": "98.4% (active)"}, {"smiles": "CC(C)CCn1c(=O)c(C(=O)Nc2ccccc2S(N)(=O)=O)c(O)c2ccccc21", "inhibition": "-7.2% (inactive)"}, {"smiles": "COc1cc(OC)c(OC)cc1/C=C1/C(=O)NC(=O)N(Cc2ccccc2)C1=O", "inhibition": "29.5% (inactive)"}, {"smiles": "COc1ccc(Oc2cc(NC(=O)c3nn(C)cc3[N+](=O)[O-])cc([N+](=O)[O-])c2)cc1", "inhibition": "61.5% (active)"}, {"smiles": "O=c1[nH]c(=O)n(-c2ccccc2F)c(O)c1/C=C1\\C=Nc2ccccc21", "inhibition": "14.8% (inactive)"}, {"smiles": "CCC(C)C(NC(=O)CCCNC(=O)CCC(=O)OC1O[C@H]2OC3(C)CC[C@H]4[C@H](C)CCC(C1C)C24OO3)C(=O)O", "note": "(stereo partly drawn)", "inhibition": "87.7% (active)"}, {"smiles": "CN1/C(=C\\C=C\\C2=[N+](C)c3ccc4ccccc4c3C2(C)C)C(C)(C)c2ccccc21", "inhibition": "87.9% (active)"}, {"smiles": "O=C1NC(=O)N(c2ccccc2)C(=O)/C1=C/C=C/c1ccco1", "inhibition": "32% (inactive)"}, {"smiles": "CC(C)[C@H]1C(=O)O[C@H](C(C)C)C(=O)N(C)[C@@H](C(C)C)C(=O)O[C@H](C(C)C)C(=O)N(C)[C@@H](C(C)C)C(=O)O[C@H](C(C)C)C(=O)N1C", "inhibition": "90.7% (active)"}, {"smiles": "CCOc1ccc(-c2cc(C)[n+](CCN(CC)CC)c(-c3ccc(OCC)cc3)c2)cc1", "inhibition": "51.9% (active)"}, {"smiles": "CN(C)c1ccc(-[n+]2c(-c3ccccc3)cc(-c3ccccc3)cc2-c2ccccc2)cc1", "inhibition": "94.6% (active)"}, {"smiles": "CCCCN=C[C@]12CCC(O)CC1(O)CCC1[C@@H]2CC[C@]2(C)[C@H](C3C=CC(=O)O3)CCC12O", "note": "(stereo partly drawn)", "inhibition": "92.1% (active)"}, {"smiles": "O=C(c1cc(-c2ccc(Cl)cc2)n(-c2ccc(Cl)cc2Cl)n1)N1CCOCC1", "inhibition": "-36% (inactive)"}, {"smiles": "O=C1NC(=O)N(CCc2ccc(F)cc2)C(=O)/C1=C\\C=C\\c1ccccc1", "inhibition": "56% (active)"}, {"smiles": "COc1ccc(-[n+]2c(-c3ccccc3)cc(-c3ccc(C)cc3)cc2-c2ccccc2)cc1", "inhibition": "75.4% (active)"}]}]}
